Sampled rows, rich in hits. Any-hit rate of the full collection: about 2.2%.
ATXN viability: cell viability loss in ATXN counter-screen. Potency, µM (doses to about 56.7 µM), hits mostly cytotoxic. 0.49% of 400,000 active. AID 651635. S2 cells (HEK-293 line with an ATXN2-luciferase reporter) viability, CellTiter-Fluor protease fluorescence, 24 h; also: nearly all actives have a fitted effect of over 40% in size
TGFb SMAD3 inh: blocks TGF-b signaling; HepG2 CAGA-GFP TGF-b/SMAD3 reporter, GFP fluorescence, 18 h; TGF-beta stimulated, 500 pg/mL final; Potency, µM (doses to about 46.1 µM), most hits filed as inhibitors; 1.2% of 410,000 active; AID 588855; also: nearly all actives have a fitted effect of over 65% in size
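Cell-based qHTS in HEPG2 carrying a CAGA-GFP Smad reporter; compounds added before 500 pg/mL final TGF-beta, 18 h incubation at 37 degrees C, GFP fluorescence quantified per cell by imaging cytometry.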
LDHA block: blocks human lactate dehydrogenase A; AID 1347041; purified LDHA, NADH/diaphorase-resazurin fluorescence; stronger effect = lower value; activity change, % (values are at about 110 or 230 µM); P00338; 0.15% of 480,000 active; in the data active = activity change below about -30%; inconclusive = mostly about -25% to -30%
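Human LDH5 at 2 nM final in Tris HCl pH 7.4 with 0.06 mM NADH and 0.2 mM pyruvate, reacted 5 minutes at room temperature. Remaining NADH coupled via diaphorase/resazurin; resorufin fluorescence read at 0 and 20 minutes, normalized to enzyme-free and DMSO wells.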
ATXN2 expr inh: inhibitors of ATXN2 expression | HEK-293 ATXN2-luciferase reporter, luminescence, 24 h | Potency, µM (top dose mostly 57 µM), usual class: inhibitors | 0.72% of 360,000 active; also: nearly all actives have a fitted effect of over 55% in size
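qHTS (up to 57 uM final) was run with 24 h compound exposure of reporter cells at 37 °C. Each well was multiplexed: SteadyGlo luminescence measured ATXN2-luciferase expression after a fluorogenic Gly-Phe-AFC viability readout (25 uM final).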
IDH1 R132H inh: human IDH1 R132H inhibition. O75874. IDH1-R132H enzyme, NADPH consumption, diaphorase/resazurin fluorescence. Potency, µM (doses to about 76.6 µM), actives largely listed as inhibitors. 0.093% of 390,000 active. AID 602179; also: nearly all actives have a fitted effect of over 65% in size
Target sequence (O75874 whole entry R132H, stated change not applied): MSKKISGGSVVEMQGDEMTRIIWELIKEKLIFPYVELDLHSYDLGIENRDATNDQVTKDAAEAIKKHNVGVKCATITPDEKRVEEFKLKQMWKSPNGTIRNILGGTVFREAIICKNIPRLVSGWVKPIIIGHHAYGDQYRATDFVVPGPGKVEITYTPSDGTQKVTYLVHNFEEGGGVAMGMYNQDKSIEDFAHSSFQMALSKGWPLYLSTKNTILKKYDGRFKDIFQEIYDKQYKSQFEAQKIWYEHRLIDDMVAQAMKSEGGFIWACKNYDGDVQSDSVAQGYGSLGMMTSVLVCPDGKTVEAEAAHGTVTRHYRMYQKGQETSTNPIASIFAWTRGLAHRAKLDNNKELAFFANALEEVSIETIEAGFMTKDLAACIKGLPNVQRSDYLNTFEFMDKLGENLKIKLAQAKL
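IDH1-R132H (0.5 ug/mL dispensed) in pH 7.5 Tris buffer was preincubated 30 min with compound, then given a substrate mix of 0.016 mM NADPH and 2 mM alpha-KG for 80 min at room temperature; remaining NADPH was read by diaphorase/resazurin fluorescence.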
HepG2 tox: counter-screen for TGF-b inhibitors: cytotoxicity in HepG2 cells; Potency, µM (doses to about 46.1 µM), hits mostly cytotoxic; 0.76% of 410,000 active; HepG2 CAGA-GFP viability, ATP luminescence, 18 h
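HepG2 CAGA-GFP cells (1000/well, DMEM with 1% FBS) received compound, then TGF-beta at 500 pg/mL final, and were incubated 18 hours at 37 degrees C. Viability was read by CellTiter-Glo luminescence. Media-only wells were set as complete cell-killing and DMSO as no toxicity.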
Each line names hits and unclear results; the compound was inactive in the other large screens. Unless noted, calls follow the shape of the dose curve; as a rule, active = well fitted curve in the direction sought with a large enough effect; inconclusive = small, poorly fitted or top-dose-only effect, or another doubt; inactive = no such curve, though single readings can be large; an effect the other way counts as inactive or inconclusive.

Cc1nn(C)cc1S(=O)(=O)NCc1ccc2c(c1)OCO2	none
C=CCn1c(SCC(C)=O)nc2scc(-c3ccco3)c2c1=O	none
COc1ccc(Br)cc1C(=O)NC(=S)Nc1ccc(CN2CCOCC2)cc1	ATXN2 expr inh 25µM
CC(=O)OC1CC2(C)C(CCC2(O)C(C)=O)C2CCC3C(Cl)C(=O)CCC3(C)C12 (centres undefined)	ATXN viability inconclusive
Cc1cc(Br)c(OCc2ccc(C(=O)N/N=C/c3ccc[nH]3)cc2)c(Br)c1	ATXN viability inconclusive, TGFb SMAD3 inh 1.12µM
O=C1c2ccccc2C(=O)N1CNc1ccccc1	ATXN viability inconclusive
CN1CCN(C(=O)CNc2ccc(C(F)(F)F)cc2[N+](=O)[O-])CC1	ATXN viability inconclusive
C=C1C(=O)C=C[C@]2(C)C[C@@H]3OC(=O)[C@](C)(O)[C@H]3C[C@@H]12	ATXN viability inconclusive, TGFb SMAD3 inh inconclusive, ATXN2 expr inh 10µM
CC(=O)CSc1ccc(-c2nc3cc(C)c(C)cc3[nH]2)cn1	ATXN viability inconclusive, TGFb SMAD3 inh inconclusive, ATXN2 expr inh inconclusive
CCOc1ccc(NC(=O)Nc2c[nH]c(=O)[nH]c2=O)cc1	none
Nc1ccccc1O	TGFb SMAD3 inh inconclusive, HepG2 tox 16µM
O=C(Nc1ccc(F)c(Cl)c1)Nc1csc2ccccc12	TGFb SMAD3 inh inconclusive, HepG2 tox 12.6µM
O=C1OCCN1S(=O)(=O)Nc1ccccc1	none (no result: ATXN2 expr inh)
O=C(CSc1ccccc1)Nc1ccc(-c2nc3ccccc3[nH]2)cc1	TGFb SMAD3 inh inconclusive, HepG2 tox 15.8µM
C/C(=C(\CCOP(=O)(O)O)SC(=O)c1ccccc1)N(C=O)Cc1cnc(C)nc1N	none (no result: TGFb SMAD3 inh, LDHA block, IDH1 R132H inh, HepG2 tox)
CCCCN1C(C(=O)c2ccccc2)=C(OC(=O)CC)c2ccccc2S1(=O)=O	ATXN viability inconclusive, TGFb SMAD3 inh inconclusive, ATXN2 expr inh inconclusive
CCN(CC)CCNc1ccc(CO)c2sc3ccccc3c(=O)c12	ATXN viability 32µM, TGFb SMAD3 inh inconclusive, ATXN2 expr inh 28µM
CC1(C)CC[C@]2(C(=O)O)CC[C@]3(C)C(=CC[C@@H]4[C@@]5(C)CC[C@H](O)C(C)(C)[C@@H]5CC[C@]43C)[C@@H]2C1	none
CC(C)C[C@@H](CN1CCCC1CN1C(=S)NC[C@@H]1Cc1ccc(O)cc1)N1C[C@H](Cc2ccccc2)N(CC2CCCCC2)C1=S (some centres undefined)	ATXN viability inconclusive, TGFb SMAD3 inh inconclusive
CC1CCN(C(=O)CC(NC(N)=O)c2ccccc2Cl)CC1 (centres undefined)	none
CN(C)Cc1nc2ccccc2c(=O)n1Cc1nc(-c2cccc([N+](=O)[O-])c2)cs1	ATXN2 expr inh inconclusive
Clc1cccc(CNc2ccn3nc(-c4ccc(OCCN5CCOCC5)cc4)cc3n2)c1	TGFb SMAD3 inh 11.2µM, ATXN2 expr inh inconclusive (no result: ATXN viability, IDH1 R132H inh)
CN(C)c1ccc2nc3c(=O)[nH]c(=O)nc-3n(CC(O)C(O)C(O)CO)c2c1 (centres undefined)	ATXN viability 12.6µM (no result: ATXN2 expr inh)
CCOc1ccc(C(=O)Nc2c3c(nn2-c2cccc(C)c2C)CS(=O)C3)cc1 (centres undefined)	none
CCC1=C(c2ccc(C)cc2)S(=O)(=O)N=C1N1CCC(C(=O)NCCc2ccc(Cl)cc2)CC1	TGFb SMAD3 inh 12.6µM (no result: ATXN viability, ATXN2 expr inh)
Oc1ccc(C[C@H]2CNCCN2CCc2cccc(F)c2)cc1	none
COc1ccccc1NC(=O)C(C)N(C)Cc1ccccc1N1CCCCC1 (centres undefined)	none (no result: ATXN viability, TGFb SMAD3 inh, ATXN2 expr inh, IDH1 R132H inh, HepG2 tox)
COc1ccc(C(=O)CSc2nc3ccccc3n2CC(=O)c2ccccc2)cc1	ATXN viability inconclusive
N=C1S/C(=C\c2ccc(-c3cccc(Cl)c3)o2)C(=O)N1c1nccs1	ATXN viability 5.62µM, TGFb SMAD3 inh inconclusive, ATXN2 expr inh 3.55µM
Cc1ccc(CNCc2c(C(=O)O)n(Cc3ccc(C)cc3)c3cc(C)ccc23)cc1	TGFb SMAD3 inh 28.2µM, ATXN2 expr inh inconclusive (no result: ATXN viability)
Cc1ccc(-c2nc3ccc(Cl)cn3c2CC(C)(C)C)cc1	ATXN2 expr inh inconclusive
CCc1c(C)nc2ncnn2c1N1CCC(C(=O)NCc2cccs2)CC1	none
O=C1CC(N(CCc2ccccc2)C(=S)Nc2ccccc2)C(=O)N1c1ccc(Br)cc1 (centres undefined)	ATXN viability inconclusive, TGFb SMAD3 inh inconclusive, ATXN2 expr inh inconclusive, HepG2 tox 2.2µM
